Experimental data: PubChem BioAssay AID504333 (National Center for Advancing Translational Sciences (NCATS), 2011)
In all, about 360,000 compounds went through this assay and about 16,000 (4.4%) were called active. Roughly 9% stayed inconclusive and do not appear here. The list comes from a sample in which actives are over-represented; it also holds similar structures and randomly drawn compounds. A number with no mark means an inactive call. Calls follow the shape of the dose curve; as a rule, active = well fitted inhibition curve with a large enough effect; inconclusive = small, poorly fitted or top-dose-only effect; inactive = no such curve, though single readings can be large or run the other way.

The compounds below were run against Bromodomain adjacent to zinc finger domain protein 2B (Homo sapiens) (UniProt Q9UIF8) (assay: qHTS Assay for Inhibitors of BAZ2B). Settings: AlphaScreen BAZ2B-H3K14Ac peptide displacement; series mostly up to 114 µM; activity change, negative = inhibition: at the top concentration.
Bromodomain adjacent to zinc finger domain protein 2B (Homo sapiens), sequence (Q9UIF8 whole entry, looked up, the tested form may be a part): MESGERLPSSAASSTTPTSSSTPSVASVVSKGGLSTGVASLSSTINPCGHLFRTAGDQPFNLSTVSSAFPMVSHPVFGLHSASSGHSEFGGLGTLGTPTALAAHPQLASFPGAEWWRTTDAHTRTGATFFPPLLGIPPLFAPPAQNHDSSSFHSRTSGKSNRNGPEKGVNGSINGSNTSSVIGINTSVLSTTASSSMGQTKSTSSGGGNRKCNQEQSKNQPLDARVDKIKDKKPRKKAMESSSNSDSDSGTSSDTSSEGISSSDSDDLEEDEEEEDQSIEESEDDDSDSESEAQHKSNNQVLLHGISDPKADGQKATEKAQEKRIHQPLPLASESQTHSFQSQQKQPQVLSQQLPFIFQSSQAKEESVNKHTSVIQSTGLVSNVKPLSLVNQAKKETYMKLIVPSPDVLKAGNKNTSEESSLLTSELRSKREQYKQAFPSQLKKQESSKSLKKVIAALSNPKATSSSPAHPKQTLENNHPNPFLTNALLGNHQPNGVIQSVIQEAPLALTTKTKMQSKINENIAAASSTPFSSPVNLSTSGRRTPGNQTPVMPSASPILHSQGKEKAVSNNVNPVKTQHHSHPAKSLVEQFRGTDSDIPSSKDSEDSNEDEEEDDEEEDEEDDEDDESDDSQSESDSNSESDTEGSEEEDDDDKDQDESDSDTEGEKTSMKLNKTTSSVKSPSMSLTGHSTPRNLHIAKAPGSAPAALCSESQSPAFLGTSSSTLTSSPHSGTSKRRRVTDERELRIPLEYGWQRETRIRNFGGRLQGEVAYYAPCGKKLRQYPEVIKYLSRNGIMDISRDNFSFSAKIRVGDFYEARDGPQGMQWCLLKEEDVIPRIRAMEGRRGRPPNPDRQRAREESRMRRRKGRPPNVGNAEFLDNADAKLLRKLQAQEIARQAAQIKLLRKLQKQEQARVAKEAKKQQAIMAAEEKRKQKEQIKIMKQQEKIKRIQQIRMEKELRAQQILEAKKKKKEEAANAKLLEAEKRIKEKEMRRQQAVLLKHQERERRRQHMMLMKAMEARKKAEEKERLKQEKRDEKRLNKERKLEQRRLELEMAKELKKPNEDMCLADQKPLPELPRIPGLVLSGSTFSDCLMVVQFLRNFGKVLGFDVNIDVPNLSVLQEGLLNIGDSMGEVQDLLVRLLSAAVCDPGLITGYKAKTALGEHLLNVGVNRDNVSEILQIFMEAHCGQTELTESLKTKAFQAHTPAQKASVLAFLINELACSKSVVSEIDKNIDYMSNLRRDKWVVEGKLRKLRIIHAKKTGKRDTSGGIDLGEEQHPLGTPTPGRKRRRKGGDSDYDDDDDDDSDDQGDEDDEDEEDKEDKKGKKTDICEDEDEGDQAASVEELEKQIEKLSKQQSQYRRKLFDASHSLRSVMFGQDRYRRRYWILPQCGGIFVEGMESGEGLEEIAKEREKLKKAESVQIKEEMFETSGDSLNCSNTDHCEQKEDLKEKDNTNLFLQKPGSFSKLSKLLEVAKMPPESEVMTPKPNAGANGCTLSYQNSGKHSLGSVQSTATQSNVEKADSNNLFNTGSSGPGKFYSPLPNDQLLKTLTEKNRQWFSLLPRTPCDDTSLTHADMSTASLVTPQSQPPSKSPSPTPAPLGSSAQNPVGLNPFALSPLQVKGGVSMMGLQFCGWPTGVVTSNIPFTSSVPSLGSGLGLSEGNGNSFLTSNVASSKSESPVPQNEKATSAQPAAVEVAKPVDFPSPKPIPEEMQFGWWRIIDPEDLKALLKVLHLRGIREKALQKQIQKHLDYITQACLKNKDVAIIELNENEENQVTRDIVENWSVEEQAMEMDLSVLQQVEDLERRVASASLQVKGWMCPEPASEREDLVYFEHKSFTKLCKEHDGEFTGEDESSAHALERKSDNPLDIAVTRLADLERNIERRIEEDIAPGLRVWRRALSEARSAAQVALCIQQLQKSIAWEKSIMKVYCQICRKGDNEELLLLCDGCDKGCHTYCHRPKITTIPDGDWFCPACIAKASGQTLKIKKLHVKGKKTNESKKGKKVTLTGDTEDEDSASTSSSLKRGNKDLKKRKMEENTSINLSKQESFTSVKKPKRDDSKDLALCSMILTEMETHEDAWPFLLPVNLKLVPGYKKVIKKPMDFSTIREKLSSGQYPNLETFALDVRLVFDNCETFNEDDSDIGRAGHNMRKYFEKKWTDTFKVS
How it was run: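 AlphaScreen displacement: compounds (up to 110uM) incubated 30 min at room temperature with a preformed 50 nM BAZ2B/50 nM biotinylated H3K14Ac peptide complex in PBS pH 7.4 with Tween-20. Donor and acceptor beads at 10 ug/mL final added, 20 min light-protected before reading.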
% is scaled to controls: 0 for no effect and ±100 for the full control effect; potency is read from the fitted curve at half-maximal effect.
Also: nearly all actives have a fitted effect of over 60% in size.

SMILES	activity change, negative = inhibition	Potency
CC1CCCCN1S(=O)(=O)c1ccc(F)c(C(=O)Nc2ccccc2C(F)(F)F)c1 (stereo unspecified)	5.64%	
COc1cc(C)ccc1OCCSc1nc2ccc(NC(=O)c3ccc(C)cc3)cc2s1	-4.01%	
CCCC(=O)OCC(=O)Nc1cc(Cl)ccc1[N+](=O)[O-]		39.8 µM (active)
CCc1ccccc1N(C)C(=O)C1CCCN(c2ncnc3onc(-c4ccc(F)cc4)c23)C1 (stereo unspecified)	6.53% [at 57.1 µM]	
CCOc1ccc(-n2c(O)c(/C=N/c3ccnn3Cc3ccncc3)c3ccccc3c2=O)cc1	-19.4%	
CC(C)NC(=O)C(=O)N/N=C/c1ccco1	6.63%	
CCc1nnc2c3ccccc3nc(N3CCN(c4ccc(C)cc4C)CC3)n12	4.68% [at 57.1 µM]	
COc1ccc(OC)c(CNC(=O)CN2C(=O)CCn3nc(-c4cn(C)c5ccccc45)cc32)c1	-33.4%	
CC(C)(C)OC(=O)N1CCC(c2c(C(=O)NCc3ccccn3)cnn2-c2ccc(F)cc2)CC1	12.6% [at 57.1 µM]	
COc1cc(/C=C/C(=O)N2CCc3ccccc3C2)cc(OC)c1OC	-6.42%	
Cc1ccc(Cl)cc1NC(=O)Cc1ccc(-n2c(C)nc3cccnc32)cc1	-5.91%	
CCOc1ccccc1N(CC)C(=O)c1cc2ccc3cccnc3c2[nH]1	-0.472% [at 57.1 µM]	
Cc1cc(C)c2c(-c3ccc(F)cc3)c(C#N)c(=O)n(C)c2n1	-1.61%	
C/C(=N\NC(=O)c1ccoc1C)c1ccccc1O		50.1 µM (active)
Clc1ccccc1CSc1nnc(-c2ccco2)c(-c2ccco2)n1		14.1 µM (active)
COc1ccc2c(c1)c(N1CCCC1=O)c(C(=O)Nc1ccccc1C(F)(F)F)n2C	-13.3%	
CCOc1ccccc1N(C)C(=O)c1cc2c(s1)-c1ccccc1OC2	22%	
O=C(Cn1c(=O)n(-c2ccc(F)cc2)c(=O)c2sc3ccccc3c21)NC1CCCC1	-9.41%	
COc1ccc(CNC(=O)CCN2C(=O)c3ccccc3C2=O)cc1	-3.11%	
Brc1ccc(-c2csc(N/N=C/c3ccc4c(c3)OCO4)n2)cc1	-0.146%	
CCOc1ccccc1N1CCN(C(=O)c2ccc3[nH]c(C)c(C)c3c2)CC1		44.7 µM (active)
CC1CCCC(C)N1C(=O)CN1CCN(c2nc(-c3ccc(F)cc3)cs2)CC1 (stereo unspecified)		70.8 µM (active)
COC(=O)c1sccc1S(=O)(=O)N(CC(=O)Nc1ccc(C)c(F)c1)c1ccc(C)c(C)c1	-8.1%	
N#Cc1ccccc1CN1C(=O)S/C(=C/c2cccn2-c2cccc(C(=O)O)c2)C1=O		25.1 µM (active)
CCN(c1ccc(NC(=O)COC(=O)CCc2nc3ccccc3n2-c2ccccc2)cc1)C(C)C		25.1 µM (active)
CCOC(=O)N1CCN(C(=O)C(C)NC(=O)c2ccco2)CC1 (stereo unspecified)	-1.89%	

SMILES	activity change, negative = inhibition	Potency
COc1ccc(N2CCN(C3CCCCC3NS(=O)(=O)c3ccccc3)CC2)cc1 (stereo unspecified)		17.8 µM (active)
S=C(NCCc1ccccc1)NCc1ccccc1Cl	3.82%	
Cc1ccc2nc(COc3ccccc3NC(=O)Nc3ccc(F)c(Cl)c3)cc(=O)n2c1	0.153%	
COc1cc2[nH]c(=O)n(Cc3ccc(C(=O)NCc4ccc(C)cc4)cc3)c(=O)c2cc1OC	1.5%	
CC(=O)c1sc(NC(=O)C2=NN(c3ccccc3)C(=O)CC2)nc1C		70.8 µM (active)
COc1ccc(CNC(=O)Cn2nnc(-c3ccccc3F)n2)cc1	-23.3%	
CSc1ccc(C2c3c(oc4ccccc4c3=O)C(=O)N2CCCN2CCOCC2)cc1 (stereo unspecified)	-3.97%	
CC(C)(C)OC(=O)N1CCC(NC(=O)c2[nH]cnc2C(=O)N[C@@H](Cc2ccccc2)C(=O)OCc2ccccc2)CC1	-15.2%	
CCc1c(C)nc2cc(-c3cccs3)[nH]n2c1=O	2.81%	
CCN(CC)S(=O)(=O)c1ccc(C(=O)N=c2sc3cccc(OC)c3n2C)cc1	-2.25%	
CC(C)c1ccc(Nc2nnc(SCC(=O)c3nnc(-c4ccccc4)o3)s2)cc1		35.5 µM (active)
CCC(=O)N1c2ccccc2CC1C(=O)N1CCN(c2cccc(OC)c2)CC1 (stereo unspecified)	-5.26%	
CCC1=C/C(=C\c2ccc3c(c2)OCO3)C(=O)S1		44.7 µM (active)
COc1ccc(CCNc2nc(-c3ccc(Cl)cc3)cc(C(F)(F)F)n2)cc1OC	-0.128%	
Cc1nnc(N/N=C/C2CC=CCC2)[nH]c1=O (stereo unspecified)	-7.79%	
CCc1ccc(OCC2c3cc(OC)c(OC)cc3CCN2C(C)=O)cc1 (stereo unspecified)	-16.9%	
O=C(CSc1nnc(-c2ccccc2F)o1)Nc1cccc(C(F)(F)F)c1	-13%	
COc1ccc(OC)c(NC(=O)CSC2=Nc3ccccc3C3=NC(CC(=O)NCc4ccc(F)cc4)C(=O)N23)c1 (stereo unspecified)	-32.1%	
O=C(CC1N=C2c3ccccc3N=C(SCc3ccccc3Cl)N2C1=O)NCc1ccco1 (stereo unspecified)		50.1 µM (active)
COc1ccc(Cn2c(=S)[nH]c3cc(C(=O)NCCCN4CCOCC4)ccc3c2=O)cc1	-4.26%	
CCCn1c2ccccc2c2cnn(CC(=O)N3CCCC(C(=O)OCC)C3)c(=O)c21 (stereo unspecified)	2.57%	
CCn1cc(NC(=O)Nc2ccc(OC)c(OC)c2)c(C(N)=O)n1	13.7%	
Cc1ccccc1C(=O)Nc1sc2c(c1C(=O)N1CCC(C)CC1)CCCC2	-19.1%	
CCCn1c2ccccc2c2cnn(CC(=O)NCCCOC(C)C)c(=O)c21	-7.08%	
COc1ccccc1CN1CCN(Cc2cc(OC)c(OC)cc2OC)CC1		50.1 µM (active)
COc1ccc(Cl)cc1NC(=O)c1sc2nc3c(cc2c1N)CN(C)CC3	-14.9%	

SMILES	activity change, negative = inhibition	Potency
CCCOc1ccc(-c2cccc(NS(=O)(=O)c3ccccc3)c2)nn1	14.1%	
COc1ccc(NC(=O)C(c2ccccc2)N2Cc3ccccc3C2=O)cc1 (stereo unspecified)	-15.6%	
CCOC(=O)N1CCN(C(=O)CSc2nc(=O)n3cccc(C)c3n2)CC1	8.46%	
COc1cc(/C=N/NC(=O)c2ccoc2C)ccc1OCCN1CCCCC1	-8.24%	
Cc1ccc2nc(CN3CCN(S(=O)(=O)c4ccc(C)c(C)c4)CC3)oc2c1	-10.3%	
CCc1ccc(NC(=O)c2nn(-c3ccc(C)cc3)c(=O)n(C)c2=O)cc1	-15.6%	
C#CCOCCOCCOCCNc1nc(N2CCN(C(=O)[C@H](CCC(=O)O)n3cc(C(N)CO)nn3)CC2)nc(N2CCN(C(=O)[C@H](Cc3ccc(O)cc3)n3cc(C(N)[C@H](C)CC)nn3)CC2)n1 (stereo partly specified)		39.8 µM (active)
Cc1nnc(SCC(=O)NCc2ccccc2Cl)c2nn(-c3ccccc3)c(C)c12	-11.1%	
O=C1N/C(=C/c2cccs2)C(=O)N1Cc1ccc(F)cc1	-14.6%	
COc1ccc(-c2nc(Cn3c(=O)cc(C)c4c(C)nn(-c5ccccc5)c43)c(C)o2)cc1OC	15.4%	
COc1cccc(-c2nn(-c3ccccc3)cc2/C=C(\C#N)C(=O)NCCCn2ccnc2)c1		50.1 µM (active)
CCOc1ccccc1NC(=O)Cc1cccs1		50.1 µM (active)
Cc1cccc(-n2ncc(C(=O)N3CCN(c4ccc(Cl)cc4)CC3)c2C2CCN(C(=O)OC(C)(C)C)CC2)c1	-17.4% [at 57.1 µM]	
CCOc1cccc(NC(=O)c2ccc(F)c(S(=O)(=O)N(CC)c3cccc(C)c3)c2)c1	8.6%	
CCN(CC)CCN(C(=O)c1ccc(S(=O)(=O)N2CCOCC2)cc1)c1nc2cc3c(cc2s1)OCCO3	-27.1%	
Cc1cc(NC(=O)c2cccc(Cl)c2)ccc1-c1cc2ccccc2oc1=O	5.75%	
CCN1CCN(CCCCOc2ccccc2F)CC1		50.1 µM (active)
CC1=Nc2cc(C(=O)NCc3ccc(C)cc3)ccc2Sc2ccc(Cl)cc21	-12.7%	
OC(C#CCN1CCOCC1)(c1ccccc1)C1CCCCC1 (stereo unspecified)	-5.69% [at 57.1 µM]	
Cc1cc(C)cc(-n2c(SCC(=O)NCC3CCCO3)nc3c([nH]c4ccccc43)c2=O)c1 (stereo unspecified)	-1.42%	
COc1cccc(C2Nc3cccc4cccc(c34)N2)c1		35.5 µM (active)
CCc1cccc(NC(=O)CN(c2ccc(C)c(C)c2)S(=O)(=O)c2ccsc2C(=O)OC)c1	-6.76%	
C/C(=N\Nc1cccc(C(=O)O)c1)c1ccc2c(c1)Nc1ccccc1S2		44.7 µM (active)
CCCCOC(=O)/C(C#N)=C/c1ccc(-c2cccc(C(F)(F)F)c2)o1	-15.6%	
CCC(=O)Nc1nc(C)c(C(=O)Nc2cccc(Cl)c2)s1	-34.4%	
Cc1cc(C)c(NC(=O)CN2CCCCCC2)c(C)c1	-4.99%	

SMILES	activity change, negative = inhibition	Potency
CC(=O)N/N=C/c1cc2c(cc1[N+](=O)[O-])OCO2	-9.58%	
CCOC(=O)CSC1=Nc2ccccc2C2=NC(CCC(=O)NCc3ccc(F)cc3)C(=O)N12 (stereo unspecified)	0.0886%	
COCCCn1c(SCC(=O)NC2CCCC2)nnc1-c1ccccc1	4.71%	
Cn1nnnc1SCCCNCc1cccc(OCc2ccc(Cl)cc2)c1	-10.3%	
CCOC(=O)C1CCN(c2ncnc3c2c(-c2ccccc2)cn3-c2cccc(C)c2)CC1	-23.7%	
CCOC(=O)C1=C(C)N=C2c3ccccc3C(=O)C2C1c1ccc(Br)cc1 (stereo unspecified)		22.4 µM (active)
O=C(CSc1nc(=O)[nH]c2c1CCCC2)Nc1cc(C(F)(F)F)ccc1Cl	-4.05%	
CCOC(=O)C1CCN(c2ccc(C(=O)O)cc2[N+](=O)[O-])CC1	4.06%	
CCOc1ccc(N(CC)C(=O)c2noc3c2COc2ccc(C)cc2-3)cc1	-5.3%	
NC(=O)c1c(Nc2nc3c(F)cccc3s2)sc2c1CCCC2	-17.7%	
COc1ccc(OC)c(NC(=O)CCN2CCC(C)CC2)c1	3.12%	
Cc1ccccc1Nc1nnc(SCC(=O)c2cc3ccccc3o2)s1	-11.7%	
COc1ccccc1CNC(=O)c1ccc(-n2c(C)cc3c2CCCC3)cc1	-9.34%	
Cc1ccccc1NC(=O)Cn1c(=O)n(CCCCC(=O)NCc2ccccc2Cl)c(=O)c2ccccc21	1.21%	
COc1ccc(C2C(C(C)=O)=C(O)C(=O)N2Cc2cccnc2)cc1 (stereo unspecified)	-37.3%	
Cc1oc(-c2ccccc2F)nc1CN1CCC(C(=O)NCCc2ccc(Cl)cc2)CC1	-11.5%	
COc1ccc(NC(=O)CSc2nc3ncccc3[nH]2)c(OC)c1	19.4%	
COc1cc(OC)c(C(=O)Nc2ccc(N(C)C)cc2)cc1OC		50.1 µM (active)
COc1ccc(-c2nc3scc(CCNS(=O)(=O)c4cc(F)ccc4OC)n3n2)cc1OC	-14.6%	
O=C(COc1ccccc1Cl)Nc1ccc2nc(SCC(=O)N3CCCC3)sc2c1	-8.22%	
Cc1ccc(-c2nn3c(=O)cc(CN4CCN(S(=O)(=O)c5ccc(Cl)cc5)CC4)nc3s2)cc1	-2.85%	
COC(=O)c1ccccc1NC(=O)c1cnn(-c2ccc(F)cc2)c1-n1cccc1	-14.4%	
Cc1oc2cc(Br)c(O)c(Br)c2c1C(=O)c1ccccc1	-15.4%	
